Molecules are shown by their SMILES. The panel holds about 83,000 compounds, 20% with a hit somewhere; the sample as a whole holds those more often.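 A percent growth of 40 corresponds to 60% growth inhibition; 0 means no net growth; -100 means all cells died. Active threshold: below 10.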 A number with no mark means an inactive call. Calls of active or inactive are those of the source.

Test systems include SK-MEL-2 melanoma; EKVX NSCLC; SN12C renal; UO-31 renal; TK-10 renal; ACHN renal; CAKI-1 renal; A498 renal; CCRF-CEM leukemia; MOLT-4 leukemia; SR leukemia; RPMI-8226 leukemia; OVCAR-8 ovarian; OVCAR-5 ovarian; OVCAR-4 ovarian; SK-OV-3 ovarian; IGROV1 ovarian; OVCAR-3 ovarian; HS 578T breast; NCI/ADR-RES ovarian.
Holding throughout (test): NCI-60 one-dose screen, 48 h (100 = growth as untreated, 0 = no growth, -100 = all killed)
Common to all, as to conditions: 10 µM unless noted

Regarding `C#Cc1cccc(NC(=O)c2ccccc2NC(=O)CCl)c1`, the growth in the assay with SK-MEL-2 melanoma is 90.2% [8.25 µM]; in the assay with EKVX NSCLC it was 94.1% [8.25 µM]; in the assay on SN12C renal, 64.6% [8.25 µM]; with UO-31 renal, 86.9% [8.25 µM]; in the assay with TK-10 renal, 91% [8.25 µM]; with ACHN renal it was 92% [8.25 µM]. The growth with CAKI-1 renal is 87.9% [8.25 µM]; in the assay on A498 renal, 107% [8.25 µM]; with CCRF-CEM leukemia it was 50.4% [8.25 µM]; in the assay on MOLT-4 leukemia, 70.3% [8.25 µM]; in the assay with SR leukemia, 62.1% [8.25 µM]; in the assay on RPMI-8226 leukemia, 99.5% [8.25 µM]. For the same compound, the growth in the assay with OVCAR-8 ovarian was 60.6% [8.25 µM]; with OVCAR-5 ovarian, 118% [8.25 µM]; in the assay with OVCAR-4 ovarian it was 82.3% [8.25 µM]; in the assay with SK-OV-3 ovarian, 95.2% [8.25 µM]; in the assay with IGROV1 ovarian, -26.1% [8.25 µM] (active); in the assay on OVCAR-3 ovarian it was 90.6% [8.25 µM]. In addition, the growth is 69.3% [8.25 µM] in the assay on HS 578T breast and 81.1% [8.25 µM] with NCI/ADR-RES ovarian.

As for `Cn1c(=O)[nH]c(=O)c2nc(CCC(=O)NCCC(=O)O)c(=O)[nH]c21`, the growth was 106% in the assay with SK-MEL-2 melanoma; 106% with EKVX NSCLC; 99.5% in the assay with SN12C renal; 86.6% in the assay with UO-31 renal; 106% in the assay with TK-10 renal; 101% with ACHN renal. Besides, the growth in the assay with CAKI-1 renal is 93.5%; with A498 renal, 114%; in the assay with CCRF-CEM leukemia it was 109%; in the assay with MOLT-4 leukemia it was 106%; with SR leukemia, 113%; in the assay on RPMI-8226 leukemia it was 111%. The growth in the assay with OVCAR-8 ovarian is 101%; in the assay with OVCAR-5 ovarian it was 106%; with OVCAR-4 ovarian it was 106%; in the assay with SK-OV-3 ovarian it was 101%; with IGROV1 ovarian it was 98.6%; in the assay with OVCAR-3 ovarian, 113%. For the same compound, the values for the growth with HS 578T breast and in the assay on NCI/ADR-RES ovarian were 89.8% and 105%, respectively.

As for `CCOc1cc2ncc(C#N)c(Nc3ccc(F)c(Cl)c3)c2cc1NC(=O)CC1CCSS1` (centres undefined), the growth is -49.2% (active) with SK-MEL-2 melanoma; -55% (active) in the assay with EKVX NSCLC; -55.9% (active) in the assay with SN12C renal; -92.4% (active) with UO-31 renal; -74.2% (active) in the assay on TK-10 renal; -90.7% (active) in the assay on ACHN renal. For the same compound, the growth with CAKI-1 renal is -73.4% (active); in the assay with A498 renal, -53.7% (active); in the assay with CCRF-CEM leukemia, -20.2% (active); in the assay on MOLT-4 leukemia it was -47% (active); with SR leukemia, -27.8% (active); in the assay on RPMI-8226 leukemia, -5.51% (active). The growth was -41.7% (active) in the assay with OVCAR-8 ovarian; -40.6% (active) in the assay with OVCAR-5 ovarian; -69.4% (active) in the assay on OVCAR-4 ovarian; -91.7% (active) in the assay with SK-OV-3 ovarian; -45.9% (active) in the assay with IGROV1 ovarian; -86.3% (active) with OVCAR-3 ovarian. For the same compound, the growth is -17.4% (active) in the assay with HS 578T breast and -30.3% (active) with NCI/ADR-RES ovarian.

On to `COc1cc(-c2nn(C)nc2-c2cc3ccccc3s2)cc(OC)c1OC`, for which the growth in the assay on SK-MEL-2 melanoma was 32.9%; with EKVX NSCLC it was 43.6%; in the assay on SN12C renal, 42.3%; in the assay on UO-31 renal it was 40.4%; with TK-10 renal, 65%; in the assay with ACHN renal, 43.2%. Besides, the growth with CAKI-1 renal was 43.6%; in the assay with A498 renal it was 1.32% (active); in the assay on CCRF-CEM leukemia, 17.5%; in the assay with MOLT-4 leukemia, 11.7%; in the assay on SR leukemia, 21.6%; in the assay with RPMI-8226 leukemia it was 20.7%. Besides, the growth in the assay on OVCAR-8 ovarian is 28%; with OVCAR-5 ovarian, 57.2%; in the assay with OVCAR-4 ovarian, 57.1%; in the assay with SK-OV-3 ovarian it was 21.2%; with IGROV1 ovarian, 39%; with OVCAR-3 ovarian, 0.446% (active). For the same compound, the values for the growth in the assay with HS 578T breast and in the assay with NCI/ADR-RES ovarian were 19.3% and 9.9% (active), respectively.

As for `COc1ccc(-c2nc3cc(C(=O)Nc4cc(OC)c(OC)c(OC)c4)ccc3n2C2CCCCC2)cc1`, the growth is 95.6% in the assay on SK-MEL-2 melanoma; 91.8% in the assay on EKVX NSCLC; 91.7% in the assay with SN12C renal; 78.7% in the assay with UO-31 renal; 111% in the assay with TK-10 renal; 93.2% in the assay with ACHN renal. Moreover, the growth in the assay with CAKI-1 renal is 97.4%; with A498 renal it was 113%; in the assay with CCRF-CEM leukemia, 94.3%; in the assay with MOLT-4 leukemia it was 83.1%; with SR leukemia it was 57.5%; in the assay on RPMI-8226 leukemia, 91.7%. The growth in the assay on OVCAR-8 ovarian is 96.6%; in the assay on OVCAR-5 ovarian, 98.1%; with OVCAR-4 ovarian, 109%; in the assay with SK-OV-3 ovarian, 104%; with IGROV1 ovarian, 96.5%; with OVCAR-3 ovarian it was 101%. The growth with HS 578T breast was 81.9%; in the assay on NCI/ADR-RES ovarian it was 98.3%.

As to `COc1ccc(/C=C\c2cc(OC)c(OC)c(OC)c2)cc1OCC(=O)Nc1ccc2nc(C)sc2c1`, the growth with SK-MEL-2 melanoma was -1.27% (active); with EKVX NSCLC, 66.8%; in the assay on SN12C renal, 51.8%; with UO-31 renal it was 5.67% (active); in the assay on TK-10 renal, 1.02% (active); in the assay on ACHN renal, 47.1%. In addition, the growth with CAKI-1 renal was 23%; with A498 renal, 80.1%; in the assay with CCRF-CEM leukemia, 15.5%; in the assay on MOLT-4 leukemia, 22.7%; with SR leukemia, 12.2%; in the assay with RPMI-8226 leukemia it was -8.5% (active). Besides, the growth in the assay on OVCAR-8 ovarian is 9.11% (active); in the assay on OVCAR-5 ovarian, 112%; in the assay on OVCAR-4 ovarian, 43%; in the assay on SK-OV-3 ovarian, 78.5%; in the assay with IGROV1 ovarian, 25.2%; with OVCAR-3 ovarian it was 41.6%. In addition, in the assay with NCI/ADR-RES ovarian, the growth was 0.808% (active).

Take `COc1ccc(-n2nc(C)c3c(Oc4ccc(NC(=O)Nc5c(Cl)cccc5Cl)cc4)ncnc32)cc1`: the growth in the assay on SK-MEL-2 melanoma is 106%; in the assay with EKVX NSCLC, 95.8%; in the assay with SN12C renal, 101%; in the assay on UO-31 renal, 86.5%; in the assay on TK-10 renal it was 110%; in the assay with ACHN renal, 106%. The growth in the assay with CAKI-1 renal is 95.3%; in the assay on A498 renal it was 99.1%; in the assay with CCRF-CEM leukemia, 95.5%; with MOLT-4 leukemia, 106%; with SR leukemia it was 111%; in the assay on RPMI-8226 leukemia it was 102%. Also, the growth in the assay with OVCAR-8 ovarian was 97.4%; with OVCAR-5 ovarian it was 112%; in the assay on OVCAR-4 ovarian it was 99.9%; in the assay with SK-OV-3 ovarian, 89%; with IGROV1 ovarian it was 101%; with OVCAR-3 ovarian it was 112%. The growth was 92% in the assay on HS 578T breast and 102% in the assay on NCI/ADR-RES ovarian.

For `NNCCc1ccc(NC(=O)CCCc2ccc(/C=C/C(=O)NO)cc2)cc1`, the growth in the assay on SK-MEL-2 melanoma is 52.4%; with EKVX NSCLC, 69.2%; in the assay on SN12C renal, 55.8%; in the assay on UO-31 renal, 49.2%; in the assay with TK-10 renal it was 76.5%; with ACHN renal, 88.3%. Besides, the growth in the assay on CAKI-1 renal is 93.6%; in the assay with A498 renal it was 47%; with CCRF-CEM leukemia, 16.5%; in the assay with MOLT-4 leukemia, 12.1%; with SR leukemia it was 18.2%; with RPMI-8226 leukemia, 37.5%. In addition, the growth is 8.02% (active) with OVCAR-8 ovarian; 71.4% in the assay with OVCAR-5 ovarian; 29.9% in the assay on OVCAR-4 ovarian; 64.1% in the assay with SK-OV-3 ovarian; 62.9% with IGROV1 ovarian; 55.3% in the assay on OVCAR-3 ovarian. Also, the growth is 21.2% in the assay on HS 578T breast and 44.3% in the assay with NCI/ADR-RES ovarian.

Source of the values: PubChem BioAssay (NCI).
